Test results as given in the GenesisPotency data set.
The whole screen tested about 290,000 compounds, of which about 3,000 (1%) were called active. No stated cut-off is given here; in the data, active means inhibition mostly above about 36% (no sharp cut-off); inactive means mostly below about 34%. This excerpt belongs to a sample that is enriched for actives.

Target: T1, Nucleotide-binding oligomerization domain-containing protein 1, Homo sapiens (UniProt Q9Y239)
T1 sequence (whole entry): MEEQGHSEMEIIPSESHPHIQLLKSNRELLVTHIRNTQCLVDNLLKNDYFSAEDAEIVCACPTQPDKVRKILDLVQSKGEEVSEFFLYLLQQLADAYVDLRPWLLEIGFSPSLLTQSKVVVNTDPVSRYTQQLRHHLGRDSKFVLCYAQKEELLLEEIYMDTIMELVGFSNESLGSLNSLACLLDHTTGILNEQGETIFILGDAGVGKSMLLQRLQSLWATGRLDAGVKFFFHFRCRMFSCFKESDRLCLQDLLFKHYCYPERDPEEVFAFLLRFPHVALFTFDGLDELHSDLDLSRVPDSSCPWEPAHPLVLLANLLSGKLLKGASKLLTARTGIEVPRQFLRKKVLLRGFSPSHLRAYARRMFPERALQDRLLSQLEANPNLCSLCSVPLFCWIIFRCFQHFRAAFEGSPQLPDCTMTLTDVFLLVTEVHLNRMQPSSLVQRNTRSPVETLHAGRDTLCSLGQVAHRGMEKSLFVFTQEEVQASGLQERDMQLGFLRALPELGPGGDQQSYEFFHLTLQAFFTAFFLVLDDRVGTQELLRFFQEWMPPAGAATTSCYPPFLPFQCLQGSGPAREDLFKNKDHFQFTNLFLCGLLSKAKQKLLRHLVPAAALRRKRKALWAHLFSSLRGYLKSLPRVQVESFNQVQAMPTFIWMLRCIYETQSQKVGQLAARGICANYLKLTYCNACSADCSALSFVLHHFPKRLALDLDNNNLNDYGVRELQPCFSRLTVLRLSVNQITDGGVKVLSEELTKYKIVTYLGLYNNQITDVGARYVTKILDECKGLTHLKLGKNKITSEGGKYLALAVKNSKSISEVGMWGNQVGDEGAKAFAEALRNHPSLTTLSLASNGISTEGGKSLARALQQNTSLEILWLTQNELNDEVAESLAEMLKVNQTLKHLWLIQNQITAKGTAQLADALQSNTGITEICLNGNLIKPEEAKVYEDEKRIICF
Test: inhibition of NOD1-driven NF-kB reporter – cell-based, luminescence, uHTS, primary screen (AID 1578)

outcome, active:
Cc1ccc(C)c(OCC(=O)Nc2nc3ccc([N+](=O)[O-])cc3s2)c1C, O=C(NCc1cccnc1)/C(=C/c1ccc(-c2ccc(Cl)cc2)o1)S(=O)(=O)c1ccccc1, O=[N+]([O-])c1ccc(Oc2ccc(F)cc2Br)c2ccncc12, O=C(OCn1ncc(Br)c(Br)c1=O)c1ccccc1Cl, O=C(OCn1ncc(Br)c(Br)c1=O)c1ccc(F)cc1, CCOC(=O)c1csc(Nc2nc3ccc(F)cc3s2)n1, COc1cc(/C=C/c2ccc3cccc(O)c3n2)ccc1O, COc1ccc(C(=O)N/N=C(\c2ccccc2)c2ccccn2)cc1, CC[n+]1c(C=C2C=C(C)OC(C)=C2)sc2ccccc21.[Cl-], COCC1CCCN(C(=O)c2cc(COc3ccc4ncccc4c3)on2)C1 (configuration not stated), CCc1nnc(NC(=O)c2ccc(Cl)c(S(=O)(=O)N3CCc4ccccc43)c2)s1, CCOc1cc(S(=O)(=O)NCc2ccncc2)ccc1Cl, Cc1cc(NC(=O)c2cccs2)n(-c2nc3ccccc3[nH]2)n1, CCOc1ccc(/C=C/C(O)=C2/C(=O)N(C)C3(C)CC2c2ccccc2O3)cc1OC (configuration not stated), Cc1cccc(C)c1OCC(=O)OC/C(O)=C(\C#N)c1nc2ccccc2[nH]1, Cc1c(CCC(=O)O)c(=O)oc2cc3oc4c(c3cc12)CCCC4, O=C(Nc1nnc(-c2ccc3c(c2)CCCC3)o1)c1ccccc1, CCOc1ccc(-n2c(C)c(C(C)=O)c3cc(OC(C)=O)ccc32)cc1, CC(Oc1ccc(Br)cc1)c1nc2c3ccccc3nc(=S)n2[nH]1 (configuration not stated), c1ccc2c(c1)ncn2-c1ccc(-c2ccnc(-c3ccncc3)n2)cc1, CN(c1ccccc1)S(=O)(=O)c1cccc(NC(=O)c2cc(=O)c3ccccc3o2)c1, COc1ccc2cc3c(N)nn(C(=O)C4CCC(C(C)(C)C)CC4)c3nc2c1 (configuration not stated), c1ccc(N2CCN(c3ncnc4sc5c(c34)CCC5)CC2)cc1, COc1ccc(NC(=O)/C(Cl)=C(/Cl)S(=O)(=O)Cc2ccccc2)cn1, COc1ccc(-n2nc(C#N)c(Cl)cc2=O)cc1, NC(=O)c1cc2ccncc2c2ccccc12, CCN(c1ccccc1)S(=O)(=O)c1ccc(NC(=S)NC(=O)c2cccs2)cc1, CC1=C(CO)C(=O)OC([C@@H](C)C2CC[C@H]3C4C[C@H]5O[C@]56[C@@H](O)C=CC(=O)[C@]6(C)C4CC[C@]23C)C1 (some centres not stated), Cc1cc(Cl)c(S(=O)(=O)N2CCN(c3ccc(F)cc3)CC2)cc1OCC(=O)NC1CCCCC1, COc1ccccc1NS(=O)(=O)c1cccc(NC(=O)c2sc3ccccc3c2Cl)c1, N#Cc1c(NC(=O)CSc2ncn[nH]2)sc2c1CCCCC2, Brc1ccc2ncnc(Nc3cccc4ccccc34)c2c1, Cc1ccc(N=c2oc3cc(O)ccc3cc2C(N)=O)cc1, C/C(=N\NC(=O)c1cc(-c2cccs2)nc2ccccc12)c1ccccn1, Oc1c(I)cc(Cl)c2cccnc12, Cc1ccc(S(=O)(=O)Nc2cccc3cccnc23)cc1, O=C(Cn1ncc(Cl)c(Cl)c1=O)N1CCc2ccccc21, O=C(Nc1ccc(CN2CCOCC2)cc1)c1ccc(-c2ccc(Cl)cc2Cl)o1, COc1ccc(NC(=O)/C(Cl)=C(/Cl)S(=O)Cc2ccc(C)cc2)cn1 (configuration not stated), O=C(N/N=C/c1ccc([N+](=O)[O-])s1)c1cccc(Br)c1, CCCCCCc1cc2cc(S(=O)(=O)c3ccc(Cl)cc3)c(=O)oc2cc1O, COc1cccc(C(=O)Nc2nc(-c3ccccc3)c(-c3ccccc3)o2)c1, Cc1ccc(S(=O)(=O)Nc2cccc3ncccc23)s1, O=C(CSc1nnnn1C1CC2CCC1C2)Nc1ccnc2ccccc12 (configuration not stated), O=C(Nc1nccs1)c1sc2cc(Cl)ccc2c1Cl, O=C(OCn1ncc(Cl)c(Cl)c1=O)c1ccccc1Cl, CC1CC(C)CN(C(=O)/C=C/c2ccc([N+](=O)[O-])s2)C1 (configuration not stated), CCc1cc(C(=O)NC2CCCc3c2cnn3-c2cccc(C)c2C)n(C)n1 (configuration not stated), Cc1ccc(-n2nc3c(=O)n(C(C)C(=O)NCCC4=CCCCC4)nc(C)c3c2C)cc1 (configuration not stated), CC(C)(C)C1CCC2(CC1)C(C#N)=C(SCC(=O)Nc1ccccc1)NC(=O)C2C#N (configuration not stated), COc1ccc(-c2cn[nH]c2-c2ccc(OC)cc2)cc1, O=C(Oc1c(-c2ccccc2)c(=O)n2c3c(cccc13)CC2)c1ccc(Cl)cc1, Cc1ccccc1-n1nnnc1Sc1nnnn1-c1ccccc1, O=C(N/N=C/c1ccccn1)c1cc(-c2ccc(Cl)cc2)nc2ccccc12, Cn1cc(C(=O)CCl)c2ccccc21, Cc1c(C#N)c(NC(=O)CCl)n(Cc2cccs2)c1C, O=S(=O)(Nc1nc2ccccc2nc1N1CCN(c2ccccc2F)CC1)c1ccc(Cl)cc1, C=CCn1nc([N+](=O)[O-])nc1Sc1cccc2cccnc12, COc1ccc(N(C(=O)CCl)C(C(=O)NCCc2ccccc2)c2cccs2)cc1 (configuration not stated), CC(=O)c1cccc(NC(=O)/C=C/c2ccc([N+](=O)[O-])s2)c1, O=C(Nc1ccc(S(=O)(=O)N2CCCCC2)cc1)c1ccc(CN2CCOCC2)cc1, NS(=O)(=O)c1ccc(Sc2nc3ccccc3s2)c([N+](=O)[O-])c1, COc1ccc(-c2[nH]ncc2-c2ccc3c(c2)OCCO3)c(O)c1, COc1ccc(CCNc2ncnc3sc(C)cc23)cc1OC.Cl, N=C1S/C(=C\c2ccco2)C(=O)N1c1nccs1, O=c1c2c(nc3c(-c4ccc(Cl)cc4)c[nH]n13)CCC2, CCc1nnc(NC(=O)c2nc(S(=O)(=O)Cc3ccc(C)cc3)ncc2Cl)s1
